According to PubChem BioAssay (NCATS):
Several values for one entry are separate records, joined by “and”; a condition that tells them apart may be missing. Equal values may be shown once. Records with an inconclusive call do not appear. Activity calls are given as the source filed them. Unless noted, calls come from the whole dose curve; as a rule, active = well fitted curve in the direction sought with a large enough effect; inconclusive = small, poorly fitted or top-dose-only effect, or another doubt; inactive = no such curve, though single readings can be large; an effect the other way counts as inactive or inconclusive.

Legend:
[1] = Cellular Toxicity (caspase-3) HUV-EC-C (AID 656);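 note: 0% = DMSO basal and 100% = 100 µM tamoxifen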
Method in brief: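 HUV-EC-C endothelial cells, 1000/well, were pre-incubated 5 hr at 37°C, then exposed to compounds for 16 hr at 37°C. Caspase-Glo 3/7 luminescence was read after 20 min at room temperature. AC50 came from Hill fits, normalized to DMSO and 100 uM tamoxifen.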

[2] = Cellular Toxicity (caspase-3) SHSY5Y (AID 657)
Method in brief: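 SH-SY5Y human neuroblastoma cells (1500/well) were treated with compounds for 16 h at 37 °C, then Caspase-Glo 3/7 luminescence was read after 1 h at room temperature. Data normalized to DMSO and 10 uM staurosporine; AC50 from Hill fits.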

[3] = Cellular Toxicity (caspase-3) H-4-II-E (AID 663); conditions: Potency: caspase-3 activation;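 note: cells exposed to compound for 16 hr before readout; 0% = DMSO basal and 100% = 100 µM tamoxifen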
Method in brief: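 Luminescence from caspase-cleaved aminoluciferin substrate, read 20 min after reagent addition, reports caspase 3/7 activation in rat H-4-II-E cells after 16 hr compound exposure. Normalized to DMSO (basal) and 100 uM tamoxifen (100%); AC50 from Hill fits.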

[4] = Cell Viability - LYMP1-002 - Assay at 16 hr (AID 948);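 note: 0% = DMSO alone and full effect = 92 µM tetraoctylammonium bromide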
Method in brief: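 Human lymphoblastoid cells (LYMP1-002), 2500/well, were preincubated 5 hr at 37 C, then exposed to compounds for 16 hr at 37 C in complete medium. Cellular ATP was read by CellTiter-Glo luminescence after 30 min at room temperature; AC50 from Hill fits.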

[5] = MultiTox-Fluor Cytotoxicity Assay - LYMP1-002 - Dead Cells (AID 960); note: nearly all actives have a fitted effect of over 60% in size
Method in brief: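 LYMP1-002 cells 2500/well; 5 hr 37 C pre-incubation; compound 16 hr 37 C; MultiTox-Fluor reagent 60 min RT; dead-cell fluor Ex/Em 485/520. Norm. to DMSO (0%) vs 15 uM tetraoctylammonium bromide (100%); Hill AC50.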

[6] = Cell Viability - LYMP2-003 (AID 965);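 note: cells exposed to compounds for 24 h before reading; 0% = DMSO only and full effect = 92 µM tetraoctylammonium bromide; nearly all actives have a fitted effect of over 50% in size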
Method in brief: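 Human lymphoblastoid cells (2500/well) were pre-incubated 5 hr at 37 C, then exposed to compounds over a concentration range for 24 hr at 37 C. Intracellular ATP was read by CellTiter-Glo luminescence; AC50 came from Hill-equation fits.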

[7] = Cell Viability - LYMP2-009 (AID 968);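 note: series mostly up to about 92 µM; 0% = DMSO alone and the full-kill end = tetraoctylammonium bromide at 92 µM; nearly all actives have a fitted effect of over 55% in size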
[8] = Cell Viability - LYMP2-011 (AID 969);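 note: 0% = DMSO only and full inhibition = 92 µM tetraoctylammonium bromide; nearly all actives have a fitted effect of over 60% in size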
Method in brief: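 2500 cells/well, 5 hr 37 C; compound added, 24 hr 37 C; CellTiter-Glo 30 min RT; luminescence. qHTS concentration-response, Hill-equation AC50. Tetraoctylammonium bromide positive control.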

[9] = Cell Viability - LYMP2-013 (AID 970);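 note: series mostly up to about 92 µM; 0% = DMSO only and full inhibition = tetraoctylammonium bromide control; nearly all actives have a fitted effect of over 55% in size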
Method in brief: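 qHTS; 2500 lymphoblastoid cells/well; 5 hr 37 C settle; cpd 24 hr 37 C; CellTiter-Glo, 30 min RT; luminescence. AC50 = Hill fit.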

[10] = Cell Viability - LYMP2-017 (AID 972); note: series mostly up to about 92 µM; % is set by controls: 0 for no effect and ±100 for the full control effect; nearly all actives have a fitted effect of over 55% in size
Method in brief: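 2500 cells/well, 5 h 37 C; cpd 24 h 37 C in complete medium; CellTiter-Glo, 30 min RT; luminescence (ATP). AC50 via Hill fit, qHTS.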

[11] = Cell Viability - LYMP2-012 (AID 982);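 note: cellular ATP by luciferase luminescence where a drop means cytotoxicity; cells exposed to compound for one day before reading; 0% = DMSO only and full loss = 92 µM tetraoctylammonium bromide; nearly all actives have a fitted effect of over 55% in size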
[12] = biological target: Retinoic acid receptor RXR-alpha (Homo sapiens) (UniProt P19793); assay: qHTS assay for small molecule agonists of retinoid X receptor alpha signaling (AID 588544; calls by dose curve;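 note: 0% = DMSO basal wells and 100% = reference agonist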)
[13] = biological target: Retinoic acid receptor RXR-alpha (Homo sapiens) (UniProt P19793); assay: qHTS assay for small molecule antagonists of retinoid X receptor alpha signaling (AID 588546; active = well fitted inhibition curve with a large enough effect in the signal ratio, with a control signal flat, not every such curve was filed as active; the % refers to the signal ratio;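 note: cells stimulated with 9-cis-retinoic acid as agonist; % is set by controls: 0 for no effect and ±100 for the full control effect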); conditions: HEK293T RXRa-UAS-bla, beta-lactamase ratio, antagonist mode
Method in brief: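 Beta-lactamase reporter inhibition, read as CCF4 fluorescence ratio (ex 405, em 460/530 nm) after 2 h at RT. HEK293T UAS-bla cells, 2500/well, were stimulated with 9-cis-RA at 500 or 100 nM final alongside test compound for 18 h at 37 C.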

[14] = qHTS assay for small molecule activators of the p53 signaling pathway (AID 651743; active = well fitted activation curve with a large enough effect in the signal ratio, not every such curve was filed as active; the % refers to the signal ratio; note: series mostly up to about 92 µM; % of control where 0% means no effect); conditions: HCT-116 p53RE-bla, beta-lactamase FRET ratio, 16 h; activation: active compounds read high
Method in brief: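 Cell-based beta-lactamase reporter (p53 response elements, HCT-116 background). After a 5-hour preincubation, cells received compound for 16 hours at 37 C; substrate development ran 2 hours at room temperature.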

[15] = qHTS assay for small molecule agonists of the antioxidant response element (ARE) signaling pathway measured by Nrf2-dependant transcriptional activity - cell viability counter screen (AID 720653; active = well fitted curve in the direction sought with a large enough effect in the repeat runs; an effect the other way counts as inactive or inconclusive; note: % is set by controls: 0 for no effect and ±100 for the full control effect); conditions: ARE-bla HepG2 viability, CellTiter-Glo ATP luminescence, 16 h; active compounds read low
Method in brief: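 ARE-bla HepG2 cells (2,000/well) rested 5 hrs at 37C/5% CO2, then exposed to compounds in DMSO for 16 hrs. Viability was read in the same wells as intracellular ATP by luminescence, 30 min at room temperature after reagent addition.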

[16] = Cellular Toxicity (caspase-3) SK-N-SH (AID 661);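 note: 0% = DMSO basal and 100% = 10 µM staurosporine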
Method in brief: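 Human neuroblastoma SK-N-SH, 1500 cells/well, 5 hr pre-incubation, then compound 16 hr, 37 °C. Caspase-Glo 3/7 reagent, 1 hr RT, luminescence. Norm. to DMSO/10 uM staurosporine; Hill-fit AC50.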

[17] = Cell Viability - LYMP1-003 - Assay at 40 hr (AID 964); note: series mostly up to about 92 µM; % is set by controls: 0 for no effect and ±100 for the full control effect; nearly all actives have a fitted effect of over 60% in size
Method in brief: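 Cells were seeded at 2500 per well and incubated 5 hr at 37 C. Compounds were added across a concentration series and left 40 hr at 37 C. CellTiter-Glo was added for 30 min at room temperature before luminescence reading.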

[18] = Cell Viability - LYMP2-023 (AID 975)
Method in brief: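 2500 cells/well, 5 hr 37 C; cpd 24 hr 37 C; CellTiter-Glo, 30 min RT; luminescence. qHTS conc-response, Hill fit -> AC50. Pos ctrl tetraoctylammonium bromide.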

[19] = Cell Viability - LYMP2-002 (AID 977);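 note: series mostly up to about 92 µM; plate controls were DMSO only for no effect and 92 µM tetraoctylammonium bromide for full effect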
Method in brief: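 Luminescent ATP readout (CellTiter-Glo, 30 min room temperature) after 24 h compound exposure at 37 C of a human lymphoblastoid line, 2500 cells/well. AC50 values derived by standard Hill fitting of qHTS concentration-response data.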

[20] = Cell Viability - LYMP1-003 - Assay at 24 hr (AID 963);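 note: plate controls were DMSO only for no effect and tetraoctylammonium bromide positive control for full effect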
Method in brief: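 Cells seeded at 2500/well, 5 hr at 37 C; compounds added; 24 hr at 37 C; CellTiter-Glo added, 30 min room temperature; luminescence read. Decrease in ATP taken as cytotoxicity, AC50 from Hill modelling.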

Chain of Retinoic acid receptor RXR-alpha (Homo sapiens) (P19793 whole entry, looked up): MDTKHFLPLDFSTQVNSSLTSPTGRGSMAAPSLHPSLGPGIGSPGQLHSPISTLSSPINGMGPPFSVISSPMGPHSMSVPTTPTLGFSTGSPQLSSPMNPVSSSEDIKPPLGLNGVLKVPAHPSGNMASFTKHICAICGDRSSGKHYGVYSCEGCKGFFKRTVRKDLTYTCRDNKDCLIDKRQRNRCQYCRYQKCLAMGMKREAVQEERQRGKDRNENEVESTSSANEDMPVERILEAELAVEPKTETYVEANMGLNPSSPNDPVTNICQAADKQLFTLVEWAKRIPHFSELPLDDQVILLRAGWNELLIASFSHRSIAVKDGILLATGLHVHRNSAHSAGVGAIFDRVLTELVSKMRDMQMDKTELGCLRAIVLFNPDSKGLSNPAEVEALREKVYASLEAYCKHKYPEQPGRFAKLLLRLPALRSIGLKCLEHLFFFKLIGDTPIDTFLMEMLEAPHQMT

Cc1ccccc1[N+](=O)[O-]
inactive: outcome [1] | outcome [2] | Potency [3] | outcome [4] | Potency [5] | Potency [6] | Potency [7] | Potency [8] | Potency [9] | Potency [10] | Potency [11] | outcome [12] | max response [13] 10.9% | activation [14] 1.69% | max response [15] 11.5%

O=NN1CCCCC1
inactive: outcome [1] | outcome [2] | Potency [16] | Potency [3] | outcome [4] | Potency [5] | Potency [17] | Potency [6] | Potency [7] | Potency [8] | Potency [9] | Potency [10] | Potency [18] | Potency [19] | Potency [11] | outcome [12] | max response [13] 14.4% | activation [14] -2.94% | max response [15] -0.59%

CCNCC
inactive: outcome [1] | outcome [2] | Potency [16] | Potency [3] | outcome [4] | Potency [5] | outcome [20] | Potency [17] | Potency [7] | Potency [8] | Potency [10] | Potency [18] | Potency [19] | Potency [11] | outcome [12]

C=CC(=O)OC
inactive: outcome [1] | Potency [3] | outcome [4] | outcome [20] | Potency [17] | Potency [6] | Potency [7] | Potency [8] | Potency [9] | Potency [18] | Potency [19] | Potency [11] | outcome [12] | max response [13] -3.6% | activation [14] -0.53%

CC(Cl)(Cl)Cl
inactive: outcome [2] | Potency [16] | Potency [3] | outcome [4] | outcome [20] | Potency [17] | Potency [6] | Potency [9] | Potency [18] | Potency [19] | Potency [11] | outcome [12] | max response [13] 5.12% and 15.9% | activation [14] -0.56% and -3.67%

ClCc1ccccc1
inactive: outcome [2] | Potency [16] | Potency [3] | outcome [4] | Potency [5] | outcome [20] | Potency [6] | Potency [7] | Potency [8] | Potency [11] | outcome [12] | max response [13] 6.84% | activation [14] -2.55% | max response [15] 16.1%

CC(=O)NNc1ccccc1
inactive: outcome [4] | outcome [20] | Potency [17] | Potency [7] | Potency [8] | Potency [9] | Potency [18] | Potency [19] | Potency [11] | max response [13] -22.9% | max response [15] 1.56%

C=C(Cl)CCl
inactive: outcome [1] | outcome [2] | Potency [16] | outcome [4] | Potency [5] | Potency [17] | Potency [6] | Potency [7] | Potency [8] | Potency [9] | Potency [10] | Potency [18] | Potency [19] | Potency [11] | max response [13] -0.897% | activation [14] -0.495% | max response [15] 19%

ClC(Cl)c1ccccc1
inactive: Potency [16] | Potency [3] | outcome [4] | Potency [5] | Potency [17] | Potency [7] | Potency [8] | Potency [9] | Potency [10] | Potency [18] | Potency [11] | max response [13] 0.971% | max response [15] -0.372%

ClCCBr
inactive: outcome [1] | outcome [2] | Potency [16] | Potency [3] | outcome [4] | Potency [5] | outcome [20] | Potency [17] | Potency [6] | Potency [7] | Potency [8] | Potency [9] | Potency [10] | Potency [18] | Potency [19] | outcome [12] | max response [13] -1.05% | activation [14] 0.777% | max response [15] -7.21%

CC(C)[C@]12CC(=O)[C@H](C)[C@H]1C2
inactive: outcome [1] | outcome [2] | Potency [16] | Potency [3] | outcome [4] | Potency [5] | Potency [17] | Potency [6] | Potency [7] | Potency [8] | Potency [10] | Potency [19] | outcome [12] | max response [15] -4.23% and -2.13%

CCC(Cl)[N+](=O)[O-] (stereo not drawn)
inactive: outcome [1] | outcome [2] | Potency [16] | Potency [3] | outcome [4] | Potency [5] | outcome [20] | Potency [17] | Potency [6] | Potency [7] | Potency [8] | Potency [9] | Potency [10] | Potency [18] | Potency [19] | Potency [11] | outcome [12] | max response [13] -10.3% | activation [14] -1.08% | max response [15] -4.85%

ClC(Cl)C(Cl)Cl
inactive: Potency [16] | Potency [3] | outcome [4] | Potency [5] | outcome [20] | Potency [17] | Potency [6] | Potency [7] | Potency [8] | Potency [9] | Potency [10] | Potency [19] | Potency [11] | outcome [12] | max response [13] 4.18% | activation [14] -4.56% | max response [15] -4.41%

Oc1cccc(Cl)c1
inactive: outcome [1] | Potency [16] | Potency [3] | outcome [4] | Potency [5] | outcome [20] | Potency [6] | Potency [8] | Potency [9] | Potency [10] | Potency [18] | Potency [11] | activation [14] 0.857% | max response [15] -6.82%

CC(C)Br
inactive: outcome [1] | outcome [2] | Potency [16] | Potency [3] | outcome [4] | Potency [5] | outcome [20] | Potency [17] | Potency [6] | Potency [7] | Potency [8] | Potency [9] | Potency [10] | Potency [18] | Potency [11] | outcome [12] | max response [13] -3.19% | activation [14] -2.41% | max response [15] -6.22%

C=COC(C)=O
inactive: outcome [1] | outcome [2] | Potency [16] | Potency [3] | outcome [4] | Potency [5] | Potency [17] | Potency [6] | Potency [7] | Potency [8] | Potency [9] | Potency [10] | Potency [18] | Potency [19] | Potency [11] | outcome [12] | max response [13] -3.99%
